Experimental findings from PubChem BioAssay (NCI) are described below.

The panel holds about 83,000 compounds, 20% with a hit somewhere; the sample as a whole holds those more often.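 Interpretation: 100, growth as untreated; towards 0, rising growth inhibition; 0, no net growth; 0 to -100, cell death. Compounds scoring below 10 were considered active.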 Unmarked numbers belong to inactive results. Activity calls are given as the source filed them.

Test systems include NCI-H23 lung; NCI-H226 lung; NCI-H322M lung; HOP-62 NSCLC; NCI-H460 lung; A549/ATCC NSCLC; 786-0 renal; COLO 205 colon; DU-145 prostate; NCI-H522 lung.
Test in all cases: NCI-60 one-dose screen, 48 h (100 = growth as untreated, 0 = no growth, -100 = all killed)
Common to all, as to details: 10 µM unless noted

As to `Cc1nc2c(O)cccc2cc1CO`, the growth in the experiment on NCI-H23 lung is 94.9%; with NCI-H226 lung, 114%; in the experiment with NCI-H322M lung, 165%; with HOP-62 NSCLC, 106%; in the experiment with NCI-H460 lung, 103%; in the experiment on A549/ATCC NSCLC, 109%. For the same molecule, the growth with 786-0 renal is 96.3%; in the experiment with COLO 205 colon, 142%; with DU-145 prostate it was 113%.

As for `CC12CCC3C(CCC4CC(=O)/C(=C\O)CC43C)C1CCC(=O)O2` (centres undefined), the growth in the experiment on NCI-H23 lung is 98.8%; in the experiment on NCI-H226 lung it was 113%; in the experiment with NCI-H322M lung, 108%; in the experiment on HOP-62 NSCLC, 90.9%; in the experiment with NCI-H460 lung it was 115%; with A549/ATCC NSCLC it was 106%. Further, the values for the growth in the experiment with 786-0 renal, in the experiment with COLO 205 colon and in the experiment on DU-145 prostate were 92.5%, 150% and 115%, respectively.

As to `Cc1ccccc1-c1cc(Cc2ccccc2O)c(=O)[nH]n1`, the growth in the experiment with NCI-H23 lung was 103%; with NCI-H226 lung it was 85.8%; with NCI-H322M lung, 115%; in the experiment on HOP-62 NSCLC it was 108%; in the experiment on NCI-H460 lung, 115%; in the experiment with A549/ATCC NSCLC, 107%. Also, the growth in the experiment on 786-0 renal is 98.9%; in the experiment on DU-145 prostate it was 125%.

As for `CCCCOc1ccc(C(C)(C)c2ccc(OCCCC)cc2)cc1`, the growth in the experiment on NCI-H23 lung was 103%; with NCI-H226 lung, 104%; in the experiment on NCI-H322M lung, 99.1%; in the experiment on HOP-62 NSCLC, 102%; in the experiment with NCI-H460 lung, 113%; in the experiment with 786-0 renal it was 91%. For the same molecule, the growth in the experiment on COLO 205 colon is 121%; with DU-145 prostate it was 107%.

As to `O=C1NC(=O)/C(=C\c2ccccc2)C2=C1CCCC2`, the growth with NCI-H23 lung was -44.7% (active); with NCI-H226 lung, 92.3%; in the experiment on NCI-H322M lung it was 107%; with HOP-62 NSCLC, 119%; in the experiment on NCI-H460 lung it was 85.5%; with 786-0 renal it was 61.7%. The growth in the experiment on COLO 205 colon was -63.2% (active); with DU-145 prostate, 25.7%.

In the case of `CCC(CC)NCCCCCNc1cc(OC)cc2cccnc12`, the growth with NCI-H23 lung is 94.7%; in the experiment with NCI-H226 lung, 96.6%; in the experiment with NCI-H322M lung, 120%; with HOP-62 NSCLC it was 84.6%; in the experiment on NCI-H460 lung, 105%; in the experiment on A549/ATCC NSCLC, 96.1%. For the same molecule, the figures for the growth in the experiment with 786-0 renal, in the experiment on COLO 205 colon and with DU-145 prostate were 95%, 82.7% and 102%, respectively.

On to `CCOC(=O)c1ccccc1OC(=O)NNc1ccccc1`, for which the growth with NCI-H23 lung was 100%; with NCI-H226 lung, 88.8%; with NCI-H322M lung, 58%; in the experiment on HOP-62 NSCLC, 70.6%; in the experiment with NCI-H460 lung, 30.5%; with A549/ATCC NSCLC it was 74.1%. In addition, the growth in the experiment on 786-0 renal was 44.6%; in the experiment with COLO 205 colon it was 76.2%; in the experiment with DU-145 prostate, 82%.

Regarding `O=C1OCCCCCCCCCC#Cc2ccccc21`, the growth was 97% in the experiment on NCI-H23 lung; 110% in the experiment on NCI-H226 lung; 126% in the experiment with NCI-H322M lung; 99.7% in the experiment with HOP-62 NSCLC; 133% with NCI-H460 lung; 103% with A549/ATCC NSCLC. Also, the growth was 103% with 786-0 renal, 100% in the experiment on COLO 205 colon and 116% with DU-145 prostate.

For the molecule `CCC(C)CC(C)C(=O)c1c(O)ccn(OC)c1=O` (centres undefined), the growth with NCI-H23 lung is 84.7%; with NCI-H226 lung, 84.2%; in the experiment with NCI-H322M lung, 69.2%; in the experiment on HOP-62 NSCLC it was 54.8%; in the experiment on NCI-H460 lung, 77.8%; with A549/ATCC NSCLC, 90.8%. Moreover, the values for the growth with 786-0 renal, in the experiment with COLO 205 colon and in the experiment on DU-145 prostate were 101%, 109% and 66.8%, respectively.

As for `COc1ccc(/C=C2\NC(=S)NC2=O)cc1`, the growth is 113% with NCI-H23 lung; 100% in the experiment on NCI-H226 lung; 95.2% in the experiment on NCI-H322M lung; 83.5% in the experiment on HOP-62 NSCLC; 104% with NCI-H460 lung; 107% in the experiment on A549/ATCC NSCLC. Further, the figures for the growth in the experiment with 786-0 renal, with COLO 205 colon and with DU-145 prostate were 109%, 88.2% and 118%, respectively.

On to `COC(=O)[C@]1(CCSC)N[C@H](c2cn(-c3ccccc3)nc2C)[C@@H]2C(=O)N(c3ccc(C)cc3)C(=O)[C@@H]21`, for which the growth with NCI-H23 lung is 100%; in the experiment on NCI-H226 lung it was 129%; in the experiment on NCI-H322M lung, 104%; in the experiment on HOP-62 NSCLC, 99.5%; in the experiment on NCI-H460 lung it was 104%; in the experiment on A549/ATCC NSCLC, 90.5%. Besides, the growth in the experiment on 786-0 renal was 97.1%; in the experiment on COLO 205 colon, 113%; with DU-145 prostate it was 103%.

With `Cc1cc(O)c2c(c1)C[C@H]1[C@@H]3CC[C@H]4CC(=O)CC[C@]4(C)[C@H]3CC(=O)[C@]21C`, the growth with NCI-H23 lung is 77.3%; with NCI-H226 lung, 94.6%; with NCI-H322M lung, 104%; with HOP-62 NSCLC, 123%; in the experiment on NCI-H460 lung, 99.2%; with A549/ATCC NSCLC, 77%. For the same molecule, the growth is 87.8% in the experiment with 786-0 renal, 104% in the experiment on COLO 205 colon and 85.2% in the experiment with DU-145 prostate.

For `Cn1cc(-c2csc(-c3c[nH]c4ncccc34)n2)c2cc(Br)cnc21`, the growth in the experiment with NCI-H23 lung was 31.6%; in the experiment on NCI-H226 lung it was 49%; in the experiment with NCI-H322M lung, 59.9%; in the experiment on HOP-62 NSCLC, -19.7% (active); with NCI-H522 lung, -2.08% (active); in the experiment with A549/ATCC NSCLC it was 5.11% (active). Moreover, the growth with 786-0 renal is 20%.

Turning to `COc1ccccc1[C@H]1c2[nH]c3ccccc3c2C[C@H]2C(=O)N(CCCCCCC(=O)NO)CC(=O)N12`, the growth is 52.3% in the experiment on NCI-H23 lung; 91.6% in the experiment on NCI-H226 lung; 76.1% in the experiment with NCI-H322M lung; 50.2% in the experiment on HOP-62 NSCLC; 62.8% in the experiment with NCI-H460 lung; 76.5% in the experiment with A549/ATCC NSCLC. Further, the growth in the experiment on 786-0 renal was 89.4%; in the experiment with DU-145 prostate, 43.7%.

On to `CC(C)C/C(=N\NC(=O)c1ccncc1)c1cc(Cl)ccc1O`, for which the growth in the experiment with NCI-H23 lung is 23.1%; with NCI-H226 lung, 50.5%; in the experiment with NCI-H322M lung it was 13.1%; with HOP-62 NSCLC, 30.6%; in the experiment with NCI-H460 lung it was 8.41% (active); with A549/ATCC NSCLC, 20.8%. Further, the growth was -1.16% (active) in the experiment on 786-0 renal, 13.9% with COLO 205 colon and 23.5% in the experiment on DU-145 prostate.
